In all, about 5,500 compounds went through this assay and about 2,000 (36%) were called active. Inconclusive results (about 18%) are left out. Cut-off read from the data, not from the text of the source: active = normalized growth mostly below about 0.91 (no sharp cut-off); inconclusive = no clear call, values can overlap the other calls; inactive = mostly above about 0.92. The list shows a part of the results.
Assay: chemical genetic growth profiling, strain panel (AID 1159580);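 note: tested at 20 µM; growth read once vehicle control cultures reached saturation at 30 °C; 1 = growth at the plate median or of vehicle wells; lower values mean less growth of the strain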
Conditions: S. cerevisiae deletion strains, growth OD
[1] = locus YDL101C, strain DUN1, hits give low values
[2] = locus YHR030C, strain SLT2, hits give low values

Measured: normalized growth

Cc1c(C)c(C)c(CSc2nc3ccccc3[nH]2)c(C)c1C
inactive: locus YAL013W, strain DEP1, hits give low values 1.01 | locus YBR229C, strain ROT2, hits give low values 1.02 | locus YCL061C, strain MRC1, hits give low values 1.04 | [1] 1.03 | locus YDL134C, strain PPH21, hits give low values 1.02 | locus YDR150W, strain NUM1, hits give low values 1.02 | locus YEL061C, strain CIN8, hits give low values 1.03 | locus YGR078C, strain PAC10, hits give low values 1.03 | [2] 1.08 | locus YHR087W, strain rtc3, hits give low values 1.04 | locus YJL187C, strain SWE1, hits give low values 1.01 | locus YJR043C, strain POL32, hits give low values 1.04 | locus YJR075W, strain HOC1, hits give low values 1.07 | locus YKL190W, strain CNB1, hits give low values 1.03 | locus YLR039C, strain RIC1, hits give low values 1.02 | locus YLR058C, strain SHM2 (second series), hits give low values 1.06 | locus YLR085C, strain ARP6, hits give low values 1.01 | locus YLR262C, strain YPT6, hits give low values 1.03 | locus YML094W, strain GIM5, hits give low values 1.03 | locus YMR219W, strain ESC1, hits give low values 1.01 | locus YMR263W, strain SAP30, hits give low values 1.03 | locus YNL153C, strain GIM3, hits give low values 1.05 | locus YNL298W, strain CLA4 (second series), hits give low values 1.05 | locus YNL322C, strain KRE1, hits give low values 1.02 | locus YNR030W, strain Alg12, hits give low values 1.03 | locus YPL055C, strain LGE1, hits give low values 1.08 | locus YPL241C, strain CIN2, hits give low values 1.03 | locus YPR135W, strain CTF4, hits give low values 1.26

N#Cc1cccc(CSc2nc3ccc(C(F)(F)F)cc3[nH]2)c1
active: locus YLR113W, strain HOG1, hits give low values 0.793
inactive: locus YAR019C, strain CDC15, hits give low values 0.965 | locus YBL105C, strain PKC1, hits give low values 0.968 | locus YBR135W, strain CKS1, hits give low values 0.973 | locus YBR136W, strain MEC1, hits give low values 0.968 | locus YBR160W, strain CDC28, hits give low values 0.968 | locus YDL017W, strain CDC7, hits give low values 0.972 | locus YDL028C, strain MPS1, hits give low values 0.978 | [1] 0.969 | locus YDL108W, strain KIN28, hits give low values 0.973 | locus YDL132W, strain cdc53, hits give low values 0.976 | locus YDL214C, strain PRR2, hits give low values 0.893 | locus YDR052C, strain DBF4, hits give low values 0.962 | locus YDR054C, strain cdc34, hits give low values 0.962 | locus YDR226W, strain ADK1, hits give low values 0.969 | locus YDR477W, strain SNF1, hits give low values 0.903 | locus YER123W, strain YCK3, hits give low values 0.881 | locus YER133W, strain GLC7, hits give low values 0.895 | locus YFL009W, strain cdc4, hits give low values 0.974 | locus YFL029C, strain CAK1, hits give low values 0.966 | locus YFR003C, strain YPI1, hits give low values 0.97 | locus YFR019W, strain FAB1, hits give low values 0.936 | locus YFR028C, strain CDC14, hits give low values 0.971 | locus YGR040W, strain KSS1, hits give low values 0.908 | locus YGR052W, strain FMP48, hits give low values 0.938 | locus YGR092W, strain DBF2, hits give low values 0.933 | [2] 0.858 | locus YHR079C, strain IRE1, hits give low values 0.851 | locus YHR082C, strain KSP1, hits give low values 0.965 | locus YHR205W, strain SCH9, hits give low values 0.898 | locus YIL147C, strain SLN1, hits give low values 0.972 | locus YJL095W, strain BCK1, hits give low values 0.901 | locus YJL128C, strain PBS2, hits give low values 0.909 | locus YJL157C, strain FAR1, hits give low values 0.89 | locus YJR016C, strain ILV3, hits give low values 0.97 | locus YJR066W, strain TOR1 (second series), hits give low values 0.848 | locus YJR066W, strain TOR1, hits give low values 0.935 | locus YKL048C, strain ELM1, hits give low values 0.963 | locus YKL067W, strain YNK1, hits give low values 0.889 | locus YKL101W, strain HSL1, hits give low values 0.901 | locus YKL193C, strain SDS22, hits give low values 0.973 | locus YKL203C, strain TOR2, hits give low values 0.937 | locus YLR133W, strain CKI1, hits give low values 0.898 | locus YLR403W, strain SFP1, hits give low values 0.907 | locus YML070W, strain DAK1, hits give low values 0.889 | locus YMR001C, strain CDC5, hits give low values 0.971 | locus YMR205C, strain PFK2 (second series), hits give low values 0.924 | locus YMR277W, strain FCP1, hits give low values 0.969 | locus YNL006W, strain LST8, hits give low values 0.97 | locus YNL020C, strain ARK1, hits give low values 0.892 | locus YNL161W, strain CBK1, hits give low values 0.965 | locus YNL183C, strain NPR1, hits give low values 0.92 | locus YNL207W, strain RIO2, hits give low values 0.966 | locus YNL222W, strain SSU72, hits give low values 0.976 | locus YNL307C, strain MCK1 (second series), hits give low values 0.89 | locus YOL078W, strain AVO1, hits give low values 0.974 | locus YOL136C, strain PFK27, hits give low values 0.858 | locus YOR061W, strain CKA2, hits give low values 0.9 | locus YOR119C, strain RIO1, hits give low values 0.962 | locus YOR231W, strain MKK1, hits give low values 0.871 | locus YOR329C, strain SCD5, hits give low values 0.96 | locus YPL031C, strain PHO85, hits give low values 0.88 | locus YPL153C, strain RAD53, hits give low values 0.899 | locus YPL204W, strain HRR25, hits give low values 0.877 | locus YPL209C, strain IPL1, hits give low values 0.967 | locus YPL256C, strain CLN2, hits give low values 0.882 | locus YPR025C, strain CCL1, hits give low values 0.972 | locus YPR106W, strain ISR1, hits give low values 0.956 | locus YPR111W, strain DBF20, hits give low values 0.946 | strain NNK1, hits give low values 0.944 | strain TSCII, hits give low values 0.965

From PubChem BioAssay AID1159580 (chemical genetic matrix, 2015)
